Laboratory results reported in PubChem BioAssay AID2685 (National Center for Advancing Translational Sciences (NCATS), 2010).
Screen size: about 320,000 compounds; about 2,100 (0.66%) were called active. Another 53% or so got no clear call; they are omitted. The call rests on the fitted dose curve; in most records, active means well fitted inhibition curve with a large enough effect in the signal ratio, with a control signal flat (not every such curve was filed as active); inconclusive means small, poorly fitted or top-dose-only effect, or effect the other way, or a change in a side signal; inactive means flat fitted curve, though single readings scatter; the % refers to the signal ratio. Only a selection was taken, and actives are over-represented in it overall.
Potency means the concentration at half of the fitted maximal effect.

Test: qHTS Assay for Lipid Storage Modulators in Drosophila S3 Cells;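 on cell number change: cells counted by Cell Tracker Red CMTPX staining in the red channel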
Conditions: BODIPY lipid droplet fluorescence, 18-24 h, cells fed with added oleic acid; cell number change: measured here: cell count max response; series mostly up to 46.1 µM
Outline: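 Drosophila S3 cells got compounds at several concentrations plus oleic acid (400 uM solution). Laser-scanning cytometry with 488 nm excitation read lipid droplets at 500-530 nm and cells at 575-640 nm. Percent activity was relative to 20 uM Triacsin C.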
In the case of `O=C(N/N=C/c1ccc([N+](=O)[O-])o1)C(=O)Nc1ccc(C(=O)O)cc1`, the Potency is reported as “inactive” and the cell number change is reported as 8.32%.
For `COc1ccc(C2/C=C\CN(S(=O)(=O)/C=C/c3ccccc3)[C@H](Cc3ccccc3)C(=O)N2Cc2ccc(F)cc2)cc1` (stereo partly drawn), the Potency was “inactive” and the cell number change was 2.68%.
For `Cc1cc(C)c(O)c(NC(=S)NC(=O)Cc2ccccc2)c1`, the Potency was “inactive” and the cell number change was -14.2%.
For `O=C(Nc1ccc(Cl)cc1)C1CCCN(c2ncnc3c2nc2n3CCCCC2)C1` (stereo not drawn), the Potency was “inactive” and the cell number change was -19.1%.
For `CCOC(=O)c1ccc(NC(=O)CSc2nnc(-c3ccncc3)n2C)cc1`, the Potency was “inactive” and the cell number change was 3.98%.
With `O=C(Nc1ccccc1C(=O)Nc1ccccn1)c1cccc([N+](=O)[O-])c1` the Potency was “inactive” and the cell number change was 6.61%.
In the case of `COc1ccccc1-c1nc(S(=O)(=O)c2ccccc2)c(N2CCCCC2)o1`, the Potency is reported as 4.11 µM (active) and the cell number change is reported as -11.8%.
For `O=C1N=C2N(CCN3CCCCC3)c3ccccc3N2/C1=C\c1ccc([N+](=O)[O-])o1`, the Potency was “inactive” and the cell number change was 2.09%.
In the case of `O=C(NCc1ccc(F)cc1)C1CCCN1C(=O)Nc1ccc(F)cc1` (stereo not drawn), the Potency is reported as “inactive” and the cell number change is reported as 12.2%.
For `CCC(C)NC(=O)CN1C(=O)C(CC)Sc2ccccc21` (stereo not drawn), the Potency was “inactive” and the cell number change was -9.92%.
For `CCc1noc(C)c1C(=O)Nc1ccc(F)c(F)c1F`, the Potency was “inactive” and the cell number change was -3.41%.
For `O=C(Cc1ccccc1)N/N=C/c1ccc[nH]1`, the Potency was “inactive” and the cell number change was 7.79%.
For `CN1C(=O)C(O)(CC(=O)/C=C\c2ccc3c(c2)OCO3)c2ccccc21` (stereo not drawn), the Potency was 0.366 µM (active) and the cell number change was -43.9%.
In the case of `O=C(c1cccnc1Cl)N(Cc1ccccc1)Cc1ccccc1`, the Potency is reported as “inactive” and the cell number change is reported as 4.31%.
In the case of `COC(=O)c1ccc(Cl)c(NC(=O)CN2CCN(C)CC2)c1`, the Potency is reported as 25.9 µM (active) and the cell number change is reported as -16%.
In the case of `CC(C)C(c1nnnn1C1CCCC1)N(C)C1CCCCC1` (stereo not drawn), the Potency is reported as 5.17 µM (active) and the cell number change is reported as -2.08%.
For `Cc1ccc(C(=O)Nc2cccc(C(F)(F)F)c2)cc1NC(=O)c1nccnc1N`, the Potency was “inactive” and the cell number change was -18.4%.
With `O=c1c2cnn(-c3ccccc3)c2ncn1Cc1ccccn1` the Potency was “inactive” and the cell number change was 26.2%.
In the case of `Cc1ncoc1C(=O)Nc1ncc([N+](=O)[O-])s1`, the Potency is reported as “inactive” and the cell number change is reported as -6.04%.
In the case of `CC(=O)c1ccc(NC(=O)CCCN2C(=O)C(c3ccccc3)Oc3cccnc32)cc1` (stereo not drawn), the Potency is reported as “inactive” and the cell number change is reported as -3.13%.
For `O=C(NCCS(=O)(=O)N1CCN(c2ccccc2)CC1)C1CC(=O)N(c2ccc(F)cc2)C1` (stereo not drawn), the Potency was “inactive” and the cell number change was -3.13%.
In the case of `CCN(CC)CCn1c(=N)n(CCOc2ccccc2)c2ccccc21`, the Potency is reported as “inactive” and the cell number change is reported as -6.28%.
In the case of `O=S(=O)(c1ccccc1)c1nnn2c1nc(NC1CCN(Cc3ccccc3)CC1)c1ccccc12`, the Potency is reported as “inactive” and the cell number change is reported as 0.895%.
In the case of `O=C(Cc1cccs1)N(CC1CCCO1)C1(C(=O)NC2CCCC2)CCCCC1` (stereo not drawn), the Potency is reported as “inactive” and the cell number change is reported as -0.501%.
With `CC(CC(=O)N1CCN(c2cccc(Cl)c2)CC1)S(=O)(=O)c1ccc2c(c1)NC(=O)CO2` (stereo not drawn) the Potency was 6.51 µM (active).
In the case of `CCc1cc2c(-c3ccccc3)cc(=O)oc2cc1OCC(=O)NCC1CCC(C(=O)O)CC1` (stereo not drawn), the Potency is reported as “inactive” and the cell number change is reported as 22.7%.
With `O=C(CN(Cc1ccccc1)S(=O)(=O)c1ccccc1)N/N=C/c1ccc([N+](=O)[O-])cc1` the Potency was “inactive” and the cell number change was -4.65%.
In the case of `CC1=C(C(=O)OCc2ccccc2)C(c2cccc([N+](=O)[O-])c2)NC(=O)N1` (stereo not drawn), the Potency is reported as “inactive” and the cell number change is reported as 10.6%.
For `CN(C)S(=O)(=O)Nc1ccc(Br)cc1F`, the Potency was 23.1 µM (active) and the cell number change was -21.1%.
With `O=C1C(=O)c2ccccc2C(O)=C1C1CCC(c2ccc(Cl)cc2)CC1` (stereo not drawn) the Potency was 4.11 µM (active) and the cell number change was -0.693%.
With `COc1ccccc1NC(=O)CCCNC(=O)Cn1cnc2sc(C)c(C)c2c1=O` the Potency was “inactive” and the cell number change was 9.46%.
For `CCn1c(C)[n+](CC)c2ccc(C(=O)N(C)c3ccccc3)cc21`, the Potency was “inactive” and the cell number change was 19.5%.
In the case of `O=C(c1ccc(NS(=O)(=O)c2cccc([N+](=O)[O-])c2)cc1)N1CCN(C(=O)c2ccco2)CC1`, the Potency is reported as 9.2 µM (active) and the cell number change is reported as 1.34%.
With `Cn1cc(-c2ccc(Cl)cc2)cc(C#N)c1=O` the Potency was “inactive”.
In the case of `CCc1ccc(N2CC(C(=O)NC3CCCCC3C)CC2=O)cc1` (stereo not drawn), the Potency is reported as “inactive” and the cell number change is reported as -4.76%.
With `O=C1/C(=C/c2ccc(Cl)cc2)SC(=S)N1CCC(=O)N1CCCCC1CCO` (stereo not drawn) the Potency was “inactive” and the cell number change was -22.1%.
With `COc1ccc(N2CCN(CC(=O)Nc3cc(C)on3)CC2)cc1` the Potency was “inactive” and the cell number change was 7.54%.
For `Oc1[nH]c2ccccc2c1N=Nc1ncnc2c1oc1ccccc12`, the Potency was “inactive” and the cell number change was 8.73%.
In the case of `COc1ccc(S(=O)(=O)Nc2c(C(=O)O)[nH]c3ccccc23)cc1OC`, the Potency is reported as “inactive” and the cell number change is reported as 2.12%.
For `COc1ccc([C@H]2CC(=O)C=C(c3ccc(OC)c(F)c3)C2)cc1`, the Potency was 0.731 µM (active) and the cell number change was 1.81%.
With `O=C(CCc1ccccc1)NC(NC(=S)Nc1ccc(Br)cc1)C(Cl)(Cl)Cl` (stereo not drawn) the Potency was “inactive” and the cell number change was -27.3%.
For `CC(C)C(NC(=O)C12CC3CC(CC(C3)C1)C2)C(=O)N/N=C/C1=C(N2CCOCC2)C(=C\c2cccc([N+](=O)[O-])c2)/CC1` (stereo not drawn), the Potency was “inactive” and the cell number change was 9.26%.
For `CN(CC(=O)O)S(=O)(=O)c1ccc(F)cc1`, the Potency was “inactive” and the cell number change was 12.3%.
In the case of `COC(=O)c1sc(NC(=O)C2c3ccccc3Oc3ccccc32)c(C(=O)OC)c1C`, the Potency is reported as “inactive” and the cell number change is reported as 5.22%.
In the case of `CCOc1ccc(S(=O)(=O)N2CCN(C(=O)c3cc(C4CC4)nn3-c3ccccc3)CC2)cc1`, the Potency is reported as “inactive” and the cell number change is reported as -18%.
